Calls of active or inactive are those of the source. Unless noted, no stated cut-off is given here; in the data, active means inhibition above about 33%; inactive means the rest.
Assays:
[1] = StAR promoter reporter inhibitors, counter-screen for LRH-1 inverse agonist project, cell-based, luminescence, high throughput (AID 651611; in the data active means inhibition above about 28%); settings: StAR promoter luciferase reporter counterscreen, at 3.6 µM, stronger effect = higher value
[2] = molecular target: Nuclear receptor subfamily 5 group A member 2 (Homo sapiens) (UniProt O00482); experiment: LRH-1 (NR5A2) inverse agonists, retest, confirmation, cell-based, luminescence (AID 651613; in the data active means inhibition above about 42%;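 further: HEK293T cells co-transfected with LRH-1 and StAR promoter luciferase reporter; 0% = vehicle wells and 100% = parental cells lacking receptor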); settings: cell-based LRH-1 luciferase reporter, inverse agonism; at 3.6 µM; stronger effect = higher value
[3] = molecular target: Steroidogenic factor 1 (Homo sapiens) (UniProt Q13285); experiment: SF1 (NR5A1) inverse agonists, counter-screen for LRH-1 inverse agonist project, cell-based, luminescence, high throughput (AID 651614; in the data active means inhibition above about 44%;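 further: cells cotransfected with StAR promoter reporter and SF1 expression vector; 0% = vehicle on cells with receptor and 100% = vehicle on cells lacking receptor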); settings: cell-based SF1 luciferase reporter, at 3.6 µM, stronger effect = higher value
[4] = VP16 transactivation reporter inhibitors, counter-screen for LRH-1 inverse agonist project, cell-based, luminescence, high throughput (AID 651615); settings: Gal4-VP16 luciferase reporter cells, at 3.6 µM, stronger effect = higher value

Nuclear receptor subfamily 5 group A member 2 (Homo sapiens), sequence (O00482 whole entry, looked up): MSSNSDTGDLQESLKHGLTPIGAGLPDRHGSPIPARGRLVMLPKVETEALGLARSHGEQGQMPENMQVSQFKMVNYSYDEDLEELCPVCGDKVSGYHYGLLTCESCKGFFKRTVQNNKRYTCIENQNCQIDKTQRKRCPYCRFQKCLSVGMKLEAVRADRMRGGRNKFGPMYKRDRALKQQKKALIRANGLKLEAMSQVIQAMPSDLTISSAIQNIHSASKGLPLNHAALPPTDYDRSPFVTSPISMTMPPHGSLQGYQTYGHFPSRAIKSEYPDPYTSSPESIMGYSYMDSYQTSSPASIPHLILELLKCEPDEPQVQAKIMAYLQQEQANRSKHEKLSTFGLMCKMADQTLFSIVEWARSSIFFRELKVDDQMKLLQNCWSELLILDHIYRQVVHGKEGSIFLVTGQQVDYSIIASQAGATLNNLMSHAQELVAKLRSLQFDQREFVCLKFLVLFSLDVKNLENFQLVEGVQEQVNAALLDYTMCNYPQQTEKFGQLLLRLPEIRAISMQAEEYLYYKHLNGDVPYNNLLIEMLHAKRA
Steroidogenic factor 1 (Homo sapiens), sequence (Q13285 whole entry, looked up, the tested form may be a part): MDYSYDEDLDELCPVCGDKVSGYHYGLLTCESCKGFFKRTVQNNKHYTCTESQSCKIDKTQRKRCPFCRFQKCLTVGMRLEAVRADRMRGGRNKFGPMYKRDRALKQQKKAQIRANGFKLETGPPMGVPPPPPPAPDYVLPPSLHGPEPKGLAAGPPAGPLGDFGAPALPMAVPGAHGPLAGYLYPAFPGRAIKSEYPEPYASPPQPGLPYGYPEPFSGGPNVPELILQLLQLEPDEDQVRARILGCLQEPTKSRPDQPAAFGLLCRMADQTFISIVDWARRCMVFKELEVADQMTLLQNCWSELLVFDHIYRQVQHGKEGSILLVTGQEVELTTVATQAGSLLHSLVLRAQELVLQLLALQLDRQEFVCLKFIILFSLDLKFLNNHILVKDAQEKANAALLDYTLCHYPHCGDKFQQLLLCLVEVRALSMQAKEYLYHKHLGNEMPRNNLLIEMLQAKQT

| Structure (SMILES) | inhibition [1] | inhibition [2] | inhibition [3] | inhibition [4] |
| --- | --- | --- | --- | --- |
| COc1cc(OC)cc(-c2oc3cccnc3c2C#CCCO)c1 | 2.16% (inactive) | 60.8% (active) | 54.2% (active) | -0.7% (inactive) |
| CCCc1cc(NCCOCCO)n2c(nc3ccccc32)c1C#N | 4.93% (inactive) | 45.1% (active) | 36.6% (inactive) | -14.6% (inactive) |
| O=[N+]([O-])c1cnccc1Nc1ccc(F)cc1 | 13.2% (inactive) | 66.8% (active) | 55.2% (active) | 9.14% (inactive) |
| COc1ccc(-c2nnc(NC(=O)c3ccc([N+](=O)[O-])o3)o2)c(OC)c1 | 15.5% (inactive) | 63.4% (active) | 57% (active) | 10.2% (inactive) |
| CC(C)C(=O)N1CCN(c2ccccc2NC(=O)c2ccc([N+](=O)[O-])o2)CC1 | 10.9% (inactive) | 59.1% (active) | 42.2% (inactive) | 25% (inactive) |

Reference: PubChem BioAssay
